# Data published in article PMC5540273 (PLoS ONE, 2017).
# “And” between values parts separate entries of the source, which are not always exact repeats. Equal values may be shown once. Read-outs that look alike come from different tables or passages of the source.
# What was measured:
# MST2 = test system: T1, MST2; conditions: n = 1
# T1 construct: gene STK3
# MST3 = test system: T2, MST3; conditions: concentration: 1 μM, replicates: in singlicate; n = 1
# T2 construct: gene STK24
# MST4 = conditions: n = 1
# MTOR = conditions: n = 1
# MUSK = conditions: n = 1
# MYLK2 = conditions: n = 1
# MYLK4 = conditions: n = 1
# MYLK = conditions: n = 1
# MYO3A = conditions: n = 1
# MYO3B = conditions: n = 1
# NDR1 = test system: T3, NDR1; conditions: n = 1
# T3 construct: gene STK38
# NDR2 = conditions: concentration: 1 μM, replicates: in singlicate; n = 1
# NEK10 = conditions: n = 1
# NEK11 = conditions: concentration: 1 μM, replicates: in singlicate; n = 1
# NEK1 = conditions: concentration: 1 μM, replicates: in singlicate; n = 1
# NEK2 = conditions: n = 1
# NEK3 = conditions: n = 1
# NEK4 = conditions: n = 1
# NEK5 = conditions: n = 1
# NEK6 = conditions: concentration: 1 μM, replicates: in singlicate; n = 1
# [1] = concentration: 1 μM,replicates: in singlicate, 1 µM
# [2] = concentration: 1 μM, replicates: in singlicate
# 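Also: KINOMEscan kinase panel screen.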
smiles,measurement,setting,value
CSc1nn2c(=O)cc(N3CCOCC3)nc2n1Cc1cccc(C(F)(F)F)c1C [GSK2363608],%Inh,MST2; [1],9% and 1%
same,%Inh,MST3,0%
same,%Inh,MST4; [1],90.3% and 0%
same,%Inh,MTOR; [1],13% and 28%
same,%Inh,MUSK; [1],12% and 4%
same,%Inh,MYLK2; [1],19% and 0%
same,%Inh,MYLK4; [1],17% and 0%
same,%Inh,MYLK; [1],6% and 0%
same,%Inh,MYO3A; [1],21% and 0%
same,%Inh,MYO3B; [1],0% and 14%
same,%Inh,NDR1; [1],17% and 8%
same,%Inh,NDR2,0%
same,%Inh,NEK10; [1],8% and 28%
same,%Inh,NEK11,0%
same,%Inh,NEK1,0%
same,%Inh,NEK2; [1],100% and 1%
same,%Inh,NEK3; [1],14% and 3%
same,%Inh,NEK4; [1],0% and 16%
same,%Inh,NEK5; [1],23% and 0%
same,%Inh,NEK6,0%
Cl.c1ccc(-c2n[nH]cc2-c2ccnc(-c3ccc(CN4CCOCC4)cc3)c2)nc1 [GW776245],%Inh,MST2; [2],0%
same,%Inh,MST3,0%
same,%Inh,MST4; [2],0%
same,%Inh,MTOR; [2],42%
same,%Inh,MUSK; [2],1%
same,%Inh,MYLK2; [2],10%
same,%Inh,MYLK4; [2],0%
same,%Inh,MYLK; [2],2%
same,%Inh,MYO3A; [2],0%
same,%Inh,MYO3B; [2],1%
same,%Inh,NDR1; [2],14%
same,%Inh,NDR2,31%
same,%Inh,NEK10; [2],0%
same,%Inh,NEK11,0%
same,%Inh,NEK1,0%
same,%Inh,NEK2; [2],21%
same,%Inh,NEK3; [2],14%
same,%Inh,NEK4; [2],0%
same,%Inh,NEK5; [2],6%
same,%Inh,NEK6,22%
Cl.NC(=O)c1cccc(Nc2nccc(Nc3ccc(Oc4cccc(Cl)c4)c(Cl)c3)n2)c1 [GW659008],%Inh,MST2; [2],0%
same,%Inh,MST3,10%
same,%Inh,MST4; [2],0%
same,%Inh,MTOR; [2],0%
same,%Inh,MUSK; [2],13%
same,%Inh,MYLK2; [2],21%
same,%Inh,MYLK4; [2],14%
same,%Inh,MYLK; [2],3%
same,%Inh,MYO3A; [2],6%
same,%Inh,MYO3B; [2],3%
same,%Inh,NDR1; [2],0%
same,%Inh,NDR2,0%
same,%Inh,NEK10; [2],0%
same,%Inh,NEK11,0%
same,%Inh,NEK1,0%
same,%Inh,NEK2; [2],0%
same,%Inh,NEK3; [2],0%
same,%Inh,NEK4; [2],1%
same,%Inh,NEK5; [2],32%
same,%Inh,NEK6,0%
Cc1cccc(-c2nc(C)cc(Nc3ccncc3)n2)n1 [GSK257997],%Inh,MST2; [2],0%
same,%Inh,MST3,0%
same,%Inh,MST4; [2],0%
same,%Inh,MTOR; [2],13%
same,%Inh,MUSK; [2],0%
same,%Inh,MYLK2; [2],16%
same,%Inh,MYLK4; [2],9%
same,%Inh,MYLK; [2],5%
same,%Inh,MYO3A; [2],6%
same,%Inh,MYO3B; [2],0%
same,%Inh,NDR1; [2],7%
same,%Inh,NDR2,0%
same,%Inh,NEK10; [2],27%
same,%Inh,NEK11,0%
same,%Inh,NEK1,0%
same,%Inh,NEK2; [2],0%
same,%Inh,NEK3; [2],0%
same,%Inh,NEK4; [2],0%
same,%Inh,NEK5; [2],20%
same,%Inh,NEK6,0%
Cc1c(Cn2ccn3c(=O)cc(N4CCOCC4)nc23)cccc1C(F)(F)F [GSK2289044],%Inh,MST2; [2],0%
same,%Inh,MST3,0%
same,%Inh,MST4; [2],0%
same,%Inh,MTOR; [2],15%
same,%Inh,MUSK; [2],17%
same,%Inh,MYLK2; [2],0%
same,%Inh,MYLK4; [2],0%
same,%Inh,MYLK; [2],16%
same,%Inh,MYO3A; [2],12%
same,%Inh,MYO3B; [2],2%
same,%Inh,NDR1; [2],31%
same,%Inh,NDR2,0%
same,%Inh,NEK10; [2],0%
same,%Inh,NEK11,0%
same,%Inh,NEK1,0%
same,%Inh,NEK2; [2],8%
same,%Inh,NEK3; [2],0%
same,%Inh,NEK4; [2],0%
same,%Inh,NEK5; [2],2%
same,%Inh,NEK6,0%
Cn1ccc2ncnc(Oc3ccc(NC(=O)Nc4ccccc4)cc3)c21,%Inh,MST2; [2],0%
same,%Inh,MST3,0%
same,%Inh,MST4; [2],0%
same,%Inh,MTOR; [2],16%
same,%Inh,MUSK; [2],14%
same,%Inh,MYLK2; [2],2%
same,%Inh,MYLK4; [2],0%
same,%Inh,MYLK; [2],3%
same,%Inh,MYO3A; [2],5%
same,%Inh,MYO3B; [2],28%
same,%Inh,NDR1; [2],9%
same,%Inh,NDR2,0%
same,%Inh,NEK10; [2],18%
same,%Inh,NEK11,0%
same,%Inh,NEK1,0%
same,%Inh,NEK2; [2],3%
same,%Inh,NEK3; [2],12%
same,%Inh,NEK4; [2],0%
same,%Inh,NEK5; [2],0%
same,%Inh,NEK6,0%
COc1ccc(CNC(=O)NC2CCN(c3ccnc(Nc4cc(OC)c(OC)c(OC)c4)n3)C2)cc1 (stereo not shown) [GSK1379748],%Inh,MST2; [2],1%
same,%Inh,MST3,0%
same,%Inh,MST4; [2],0%
same,%Inh,MTOR; [2],14%
same,%Inh,MUSK; [2],2%
same,%Inh,MYLK2; [2],4%
same,%Inh,MYLK4; [2],2%
same,%Inh,MYLK; [2],10%
same,%Inh,MYO3A; [2],36%
same,%Inh,MYO3B; [2],0%
same,%Inh,NDR1; [2],21%
same,%Inh,NDR2,44%
same,%Inh,NEK10; [2],6%
same,%Inh,NEK11,18%
same,%Inh,NEK1,8%
same,%Inh,NEK2; [2],0%
same,%Inh,NEK3; [2],20%
same,%Inh,NEK4; [2],30%
same,%Inh,NEK5; [2],93.1%
same,%Inh,NEK6,0%
Fc1cc(Cl)ccc1Nc1ccnc2cc(I)ccc12 [GW551191],%Inh,MST2; [2],9%
same,%Inh,MST3,0%
same,%Inh,MST4; [2],0%
same,%Inh,MTOR; [2],8%
same,%Inh,MUSK; [2],0%
same,%Inh,MYLK2; [2],0%
same,%Inh,MYLK4; [2],0%
same,%Inh,MYLK; [2],11%
same,%Inh,MYO3A; [2],13%
same,%Inh,MYO3B; [2],0%
same,%Inh,NDR1; [2],18%
same,%Inh,NDR2,0%
same,%Inh,NEK10; [2],25%
same,%Inh,NEK11,0%
same,%Inh,NEK1,0%
same,%Inh,NEK2; [2],4%
same,%Inh,NEK3; [2],0%
same,%Inh,NEK4; [2],11%
same,%Inh,NEK5; [2],0%
same,%Inh,NEK6,0%
CC(C)(C)c1ccc(C(=O)Nc2cn3cc(Cl)ccc3n2)cc1,%Inh,MST2; [2],0%
same,%Inh,MST3,0%
same,%Inh,MST4; [2],0%
same,%Inh,MTOR; [2],31%
same,%Inh,MUSK; [2],0%
same,%Inh,MYLK2; [2],0%
same,%Inh,MYLK4; [2],0%
same,%Inh,MYLK; [2],9%
same,%Inh,MYO3A; [2],7%
same,%Inh,MYO3B; [2],0%
same,%Inh,NDR1; [2],99.7%
same,%Inh,NDR2,0%
same,%Inh,NEK10; [2],4%
same,%Inh,NEK11,0%
same,%Inh,NEK1,0%
same,%Inh,NEK2; [2],0%
same,%Inh,NEK3; [2],21%
same,%Inh,NEK4; [2],0%
same,%Inh,NEK5; [2],0%
same,%Inh,NEK6,0%
CN(C)CCN(C)C(=O)c1cc(-c2ccncc2)c(-c2ccc(Cl)c(O)c2)o1.Cl.Cl [SB-710397],%Inh,MST2; [2],0%
same,%Inh,MST3,0%
same,%Inh,MST4; [2],0%
same,%Inh,MTOR; [2],33%
same,%Inh,MUSK; [2],18%
same,%Inh,MYLK2; [2],11%
same,%Inh,MYLK4; [2],0%
same,%Inh,MYLK; [2],10%
same,%Inh,MYO3A; [2],0%
same,%Inh,MYO3B; [2],0%
same,%Inh,NDR1; [2],1%
same,%Inh,NDR2,36%
same,%Inh,NEK10; [2],33%
same,%Inh,NEK11,29%
same,%Inh,NEK1,0%
same,%Inh,NEK2; [2],0%
same,%Inh,NEK3; [2],26%
same,%Inh,NEK4; [2],20%
same,%Inh,NEK5; [2],8%
same,%Inh,NEK6,0%
O=C(Nc1n[nH]c2nc(-c3nccs3)c(Br)cc12)C1CCCC1 [SB-742609],%Inh,MST2; [2],0%
same,%Inh,MST3,0%
same,%Inh,MST4; [2],6%
same,%Inh,MTOR; [2],11%
same,%Inh,MUSK; [2],31%
same,%Inh,MYLK2; [2],90%
same,%Inh,MYLK4; [2],27%
same,%Inh,MYLK; [2],0%
same,%Inh,MYO3A; [2],0%
same,%Inh,MYO3B; [2],0%
same,%Inh,NDR1; [2],0%
same,%Inh,NDR2,0%
same,%Inh,NEK10; [2],15%
same,%Inh,NEK11,0%
same,%Inh,NEK1,0%
same,%Inh,NEK2; [2],0%
same,%Inh,NEK3; [2],14%
same,%Inh,NEK4; [2],38%
same,%Inh,NEK5; [2],0%
same,%Inh,NEK6,0%
